# About 79,000 compounds went through this panel and 15% of them were active in at least one assay; those are over-represented in the sample as a whole. Unmarked numbers belong to inactive results. Activity calls are given as the source filed them. Rule as the data show it: active = growth inhibition above about 70%; inactive = the rest.
# Assays:
# [1] = NCI Yeast Anticancer Drug Screen. Data for the mlh1 strain (AID 171);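 also: 0% = growth of vehicle-treated control cultures of the same strain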; conditions: S. cerevisiae mlh1 strain growth inhibition, active compounds read high
# Method in brief: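 Compounds are applied to a genetically altered yeast strain, and its growth is compared with that of vehicle-treated cultures to give percent inhibition.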
# [2] = NCI Yeast Anticancer Drug Screen. Data for the sgs1 strain (AID 173);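 also: 0% = growth of vehicle-only control cultures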; conditions: S. cerevisiae sgs1 mutant, active compounds read high
# Method in brief: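 Compounds applied to genetically altered yeast; growth compared with vehicle-treated cultures to give % inhibition.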
# [3] = NCI Yeast Anticancer Drug Screen. Data for the mlh1 rad18 strain (AID 175); conditions: S. cerevisiae mlh1 rad18 strain growth inhibition, active compounds read high
# Method in brief: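 Cells of a genetically altered yeast strain, deficient in DNA damage repair, were treated with compound. Their growth was then compared with that of vehicle-treated cultures to give inhibition.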
# [4] = NCI Yeast Anticancer Drug Screen. Data for the rad18 strain (AID 177); conditions: S. cerevisiae rad18 mutant growth inhibition, active compounds read high
# Method in brief: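 Compounds are applied to a repair-deficient yeast strain, and growth is compared with that of vehicle-treated cultures to give percent inhibition.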
# [5] = NCI Yeast Anticancer Drug Screen. Data for the rad52 strain (AID 147);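 also: 0% = growth of vehicle-treated control cultures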; conditions: S. cerevisiae rad52 mutant growth inhibition, active compounds read high
# Method in brief: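 DNA repair-defective yeast; compound exposure; growth scored against vehicle controls.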
# [6] = NCI Yeast Anticancer Drug Screen. Data for the wt1 strain (AID 149);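 also: 0% = growth of vehicle-treated wt1 cultures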; conditions: S. cerevisiae wt1 strain (SPY 50644) growth inhibition, active compounds read high
# Method in brief: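 wt1 strain grown with compound or vehicle; inhibition taken from the growth difference.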
# [7] = NCI Yeast Anticancer Drug Screen. Data for the rad50EPP+ strain (AID 151);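 also: 0% = growth of vehicle-treated control cultures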; conditions: S. cerevisiae rad50 mutant strain, active compounds read high
# Method in brief: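 rad50EPP+ yeast treated with test compounds. Readout: growth vs vehicle control.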
# [8] = NCI Yeast Anticancer Drug Screen. Data for the rad50 strain (AID 155);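 also: 0% = growth of vehicle-only cultures of the same strain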; conditions: S. cerevisiae rad50 strain growth inhibition, active compounds read high
# Method in brief: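 DNA repair mutant yeast, compound exposure, growth read-out; inhibition is taken relative to vehicle.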
# [9] = NCI Yeast Anticancer Drug Screen. Data for the mec2-1 strain (AID 157); conditions: S. cerevisiae mec2-1 strain, active compounds read high
# Method in brief: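 Growth inhibition is read against vehicle-treated controls after compound exposure of the mec2-1 yeast strain, which is defective in DNA damage repair or cell cycle control.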
# [10] = NCI Yeast Anticancer Drug Screen. Data for the rad14 strain (AID 159);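 also: 0% = growth of vehicle-treated control cultures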; conditions: S. cerevisiae rad14 strain growth inhibition, active compounds read high
# Method in brief: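 DNA repair-defective yeast, compound-exposed; % growth inhibition derived by comparison with vehicle-treated controls.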
# [11] = NCI Yeast Anticancer Drug Screen. Data for the sgs1 mgt1 strain (AID 161);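 also: 0% = growth of cultures given vehicle only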; conditions: S. cerevisiae sgs1 mgt1 strain, active compounds read high
# Method in brief: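 Growth of a repair-deficient yeast mutant was monitored after compound treatment and expressed as inhibition relative to vehicle-treated cultures.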
# [12] = NCI Yeast Anticancer Drug Screen. Data for the CLN2oe strain (AID 163);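 also: 0% = growth of vehicle-only control cultures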; conditions: S. cerevisiae CLN2oe strain, active compounds read high
# Method in brief: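 Compound-treated yeast; growth vs vehicle ctrl = % inhibition. Genetically altered strain (cell-cycle control).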
# [13] = NCI Yeast Anticancer Drug Screen. Data for the cln2 rad14 strain (AID 165);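 also: 0% = growth equal to vehicle treated cultures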; conditions: S. cerevisiae cln2 rad14 strain, active compounds read high
# Method in brief: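 Growth inhibition, relative to vehicle-treated controls, is the read-out. The test organism is a yeast strain with defined genetic alterations, cln2 rad14.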
# [14] = NCI Yeast Anticancer Drug Screen. Data for the bub3 strain (AID 167); conditions: S. cerevisiae bub3 mutant strain, active compounds read high
# Method in brief: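 In this screen, a yeast mutant lacking normal mitotic checkpoint function is challenged with compound. Relative growth versus vehicle gives the inhibition value.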
# [15] = NCI Yeast Anticancer Drug Screen. Data for the wt2 strain (AID 169);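 also: 0% = growth of vehicle-treated yeast cultures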; conditions: S. cerevisiae wt2 strain growth inhibition, active compounds read high
# Method in brief: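 Compound exposure of yeast; growth compared with vehicle controls; inhibition reported.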
# [16] = NCI Yeast Anticancer Drug Screen. Data for the mgt1 strain (AID 153); conditions: S. cerevisiae mgt1 mutant growth inhibition, active compounds read high
# Method in brief: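 Growth inhibition relative to vehicle controls was scored for the mgt1 yeast strain after compound exposure.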
# [17] = at 5.0 µM (retest, dose inferred, filed as 0.5)
# [18] = at 50.0 µM (retest, dose inferred, filed as 5.0)
compound,measurement,setting,value
Cc1nn(-c2cc(Cl)ccc2[N+](=O)[O-])c(C)c1Cl,growth inhibition,[1]; at 33.0 µM,1%
same,growth inhibition,[1]; at 100.0 µM,3%
same,growth inhibition,[2]; at 1.2 µM,-1%
same,growth inhibition,[2]; at 3.7 µM,-2%
same,growth inhibition,[2]; at 11.0 µM,-1%
same,growth inhibition,[2]; at 33.0 µM,-1%
same,growth inhibition,[2]; at 100.0 µM,2%
same,growth inhibition,[3]; [17],-3%
same,growth inhibition,[3]; [18],-9%
same,growth inhibition,[3]; at 50.0 µM,15.2%
same,growth inhibition,[4]; at 1.2 µM,2%
same,growth inhibition,[4]; at 3.7 µM,2%
same,growth inhibition,[4]; at 11.0 µM,2%
same,growth inhibition,[4]; at 33.0 µM,-14%
same,growth inhibition,[4]; at 100.0 µM,1%
Cc1ccc2ccc(O)cc2c1,growth inhibition,[5]; at 1.2 µM,-31%
same,growth inhibition,[5]; at 3.7 µM,-35%
same,growth inhibition,[5]; at 11.0 µM,-30%
same,growth inhibition,[5]; at 33.0 µM,-31%
same,growth inhibition,[5]; at 100.0 µM,80% (active)
same,growth inhibition,[6]; at 1.2 µM,-22%
same,growth inhibition,[6]; at 3.7 µM,-16%
same,growth inhibition,[6]; at 11.0 µM,-19%
same,growth inhibition,[6]; at 33.0 µM,-11%
same,growth inhibition,[6]; at 100.0 µM,71% (active)
same,growth inhibition,[7]; at 1.2 µM,-25%
same,growth inhibition,[7]; at 3.7 µM,-49%
same,growth inhibition,[7]; at 11.0 µM,-25%
same,growth inhibition,[7]; at 33.0 µM,-12%
same,growth inhibition,[7]; at 100.0 µM,46%
same,growth inhibition,[8]; at 1.2 µM,-23%
same,growth inhibition,[8]; at 3.7 µM,-28%
same,growth inhibition,[8]; [17],-9%
same,growth inhibition,[8]; at 11.0 µM,-38%
same,growth inhibition,[8]; at 33.0 µM,-11%
same,growth inhibition,[8]; [18],33%
same,growth inhibition,[8]; at 50.0 µM,58.2%
same,growth inhibition,[8]; at 100.0 µM,92% (active)
same,growth inhibition,[9]; at 1.2 µM,-37%
same,growth inhibition,[9]; at 3.7 µM,-33%
same,growth inhibition,[9]; [17],-10%
same,growth inhibition,[9]; at 11.0 µM,-32%
same,growth inhibition,[9]; at 33.0 µM,-42%
same,growth inhibition,[9]; [18],95% (active)
same,growth inhibition,[9]; at 50.0 µM,1.85%
same,growth inhibition,[9]; at 100.0 µM,50%
same,growth inhibition,[10]; at 1.2 µM,-18%
same,growth inhibition,[10]; at 3.7 µM,-20%
same,growth inhibition,[10]; at 11.0 µM,-23%
same,growth inhibition,[10]; at 33.0 µM,-25%
same,growth inhibition,[10]; at 100.0 µM,56%
same,growth inhibition,[11]; [17],5%
same,growth inhibition,[11]; [18],43%
same,growth inhibition,[11]; at 50.0 µM,80.1% (active)
same,growth inhibition,[12]; at 1.2 µM,-10%
same,growth inhibition,[12]; at 3.7 µM,-13%
same,growth inhibition,[12]; at 11.0 µM,-9%
same,growth inhibition,[12]; at 33.0 µM,-17%
same,growth inhibition,[12]; at 100.0 µM,83% (active)
same,growth inhibition,[13]; [17],4%
same,growth inhibition,[13]; [18],53%
same,growth inhibition,[13]; at 50.0 µM,82% (active)
same,growth inhibition,[14]; at 1.2 µM,4%
same,growth inhibition,[14]; at 3.7 µM,10%
same,growth inhibition,[14]; [17],4%
same,growth inhibition,[14]; at 11.0 µM,14%
same,growth inhibition,[14]; at 33.0 µM,14%
same,growth inhibition,[14]; [18],23%
same,growth inhibition,[14]; at 50.0 µM,86.7% (active)
same,growth inhibition,[14]; at 100.0 µM,88% (active)
same,growth inhibition,[15]; at 1.2 µM,-18%
same,growth inhibition,[15]; at 3.7 µM,-19%
same,growth inhibition,[15]; at 11.0 µM,-21%
same,growth inhibition,[15]; at 33.0 µM,-20%
same,growth inhibition,[15]; at 100.0 µM,56%
same,growth inhibition,[1]; at 1.2 µM,-9%
same,growth inhibition,[1]; at 3.7 µM,-19%
same,growth inhibition,[1]; at 11.0 µM,-27%
same,growth inhibition,[1]; at 33.0 µM,-24%
same,growth inhibition,[1]; at 100.0 µM,68%
same,growth inhibition,[3]; [17],-33%
same,growth inhibition,[3]; [18],63%
same,growth inhibition,[3]; at 50.0 µM,48.5%
same,growth inhibition,[4]; at 1.2 µM,-21%
same,growth inhibition,[4]; at 3.7 µM,-32%
same,growth inhibition,[4]; at 11.0 µM,-22%
same,growth inhibition,[4]; at 33.0 µM,-23%
same,growth inhibition,[4]; at 100.0 µM,69%
O=C1OC(CCl)CN1/N=C/c1ccc([N+](=O)[O-])o1 (stereo unspecified),growth inhibition,[5]; at 1.2 µM,-36%
same,growth inhibition,[5]; at 3.7 µM,-11%
same,growth inhibition,[5]; at 11.0 µM,19%
same,growth inhibition,[5]; at 33.0 µM,54%
same,growth inhibition,[5]; at 100.0 µM,88% (active)
same,growth inhibition,[6]; at 1.2 µM,-2%
same,growth inhibition,[6]; at 3.7 µM,2%
same,growth inhibition,[6]; at 11.0 µM,14%
same,growth inhibition,[6]; at 33.0 µM,21%
same,growth inhibition,[6]; at 100.0 µM,54%
same,growth inhibition,[16]; at 1.2 µM,-3%
same,growth inhibition,[16]; at 3.7 µM,-8%
same,growth inhibition,[16]; at 11.0 µM,-3%
same,growth inhibition,[16]; at 33.0 µM,1%
same,growth inhibition,[16]; at 100.0 µM,25%
same,growth inhibition,[8]; at 1.2 µM,-10%
same,growth inhibition,[8]; at 3.7 µM,-8%
same,growth inhibition,[8]; [17],19%
same,growth inhibition,[8]; at 11.0 µM,3%
same,growth inhibition,[8]; at 33.0 µM,45%
same,growth inhibition,[8]; [18],78% (active)
same,growth inhibition,[8]; at 50.0 µM,21.7%
same,growth inhibition,[8]; at 100.0 µM,80% (active)
same,growth inhibition,[9]; at 1.2 µM,-4%
same,growth inhibition,[9]; at 3.7 µM,-3%
same,growth inhibition,[9]; [17],9%
same,growth inhibition,[9]; at 11.0 µM,0%
same,growth inhibition,[9]; at 33.0 µM,7%
same,growth inhibition,[9]; [18],76% (active)
same,growth inhibition,[9]; at 50.0 µM,44.2%
same,growth inhibition,[9]; at 100.0 µM,19%
same,growth inhibition,[10]; at 1.2 µM,-7%
same,growth inhibition,[10]; at 3.7 µM,0%
same,growth inhibition,[10]; at 11.0 µM,14%
same,growth inhibition,[10]; at 33.0 µM,38%
same,growth inhibition,[10]; at 100.0 µM,71% (active)
same,growth inhibition,[11]; [17],35%
same,growth inhibition,[11]; [18],89% (active)
same,growth inhibition,[11]; at 50.0 µM,71.9% (active)
same,growth inhibition,[12]; at 1.2 µM,-7%
same,growth inhibition,[12]; at 3.7 µM,-8%
same,growth inhibition,[12]; at 11.0 µM,-6%
same,growth inhibition,[12]; at 33.0 µM,-7%
same,growth inhibition,[12]; at 100.0 µM,-2%
same,growth inhibition,[13]; [17],4%
same,growth inhibition,[13]; [18],73% (active)
same,growth inhibition,[13]; at 50.0 µM,47.1%
same,growth inhibition,[14]; at 1.2 µM,-8%
same,growth inhibition,[14]; at 3.7 µM,-4%
same,growth inhibition,[14]; [17],1%
same,growth inhibition,[14]; at 11.0 µM,-5%
same,growth inhibition,[14]; at 33.0 µM,2%
same,growth inhibition,[14]; [18],70% (active)
same,growth inhibition,[14]; at 50.0 µM,10%
same,growth inhibition,[14]; at 100.0 µM,16%
same,growth inhibition,[15]; at 1.2 µM,2%
same,growth inhibition,[15]; at 3.7 µM,2%
same,growth inhibition,[15]; at 11.0 µM,20%
same,growth inhibition,[15]; at 33.0 µM,54%
same,growth inhibition,[15]; at 100.0 µM,90% (active)
same,growth inhibition,[1]; at 1.2 µM,-9%
same,growth inhibition,[1]; at 3.7 µM,-4%
same,growth inhibition,[1]; at 11.0 µM,-1%
same,growth inhibition,[1]; at 33.0 µM,14%
same,growth inhibition,[1]; at 100.0 µM,69%
same,growth inhibition,[2]; at 1.2 µM,-6%
same,growth inhibition,[2]; at 3.7 µM,9%
same,growth inhibition,[2]; at 11.0 µM,49%
same,growth inhibition,[2]; at 33.0 µM,83% (active)
same,growth inhibition,[2]; at 100.0 µM,95% (active)
same,growth inhibition,[3]; [17],66%
same,growth inhibition,[3]; [18],92% (active)
same,growth inhibition,[3]; at 50.0 µM,87.9% (active)
same,growth inhibition,[4]; at 1.2 µM,45%
same,growth inhibition,[4]; at 3.7 µM,72% (active)
same,growth inhibition,[4]; at 11.0 µM,91% (active)
same,growth inhibition,[4]; at 33.0 µM,95% (active)
same,growth inhibition,[4]; at 100.0 µM,96% (active)

# Source: PubChem BioAssay (NCI)
